Results taken from PubChem BioAssay (NCATS).
“And” between values parts separate entries of the source, which are not always exact repeats. Equal entries are not always repeated. Unmarked numbers belong to inactive results. Inconclusive results are not listed. The source made the active and inactive calls. Unless noted, calls follow the shape of the dose curve; as a rule, active = well fitted inhibition curve with a large enough effect; inconclusive = small, poorly fitted or top-dose-only effect; inactive = flat fitted curve, though single readings scatter. Where a SMILES comes first, the peptide text is derived from it. Bridges are numbered along the chain shown (N, C = ends). [ ]: non-standard residue; d: D form. The star is where a group is joined. X2 = CC[C@H](C)CCCCC(=O)*; Dab = NCC[C@H](N)C(=O)O

How the values were obtained:
[1] = Drug repurposing screens with cells derived from glioblastoma tumor samples (AID 1345199); details: GBM patient neurospheres viability, ATP luminescence, 48 h; also: nearly all actives have a fitted effect of over 40% in size; also: potency is read from the fitted curve at half-maximal effect; as to activity, negative = cell killing: % is scaled to controls: 0 for no effect and ±100 for the full control effect
How it was run: (§1)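 Primary testing used CD133+ neurospheres from four GBM patients, seven concentrations, 48 h exposure and ATP-based viability; confirmation added three slower-growing patient lines.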

[2] = test system: astro; test: as above; details: viability, ATP luminescence, 48 h; series mostly up to 45.9 µM
How it was run: as §1

[3] = molecular target: Nuclear receptor subfamily 1 group I member 2 (Rattus norvegicus) (UniProt Q9R1A7); test: qHTS assay for small molecule activators of the rat pregnane X receptor (rPXR) signaling pathway (AID 651751; call rule not given here; also: 0% is about no effect); details: rPXR reporter cells, luciferase (One-Glo), 24 h
[4] = qHTS assay for small molecule activators of the human pregnane X receptor (PXR) signaling pathway (AID 720659; call rule not given here; also: 0% is about no effect); details: DPX-2 HepG2 CYP3A4-luciferase, 24 h; series mostly up to 92.3 µM
[5] = at 45.9 µM (top of the series), tumour line B
[6] = at 45.9 µM (top of the series), tumour line D
[7] = at 46 µM (top of the series), tumour line A
[8] = at 46.1 µM (top of the series), tumour line C

Sequence of Nuclear receptor subfamily 1 group I member 2 (Rattus norvegicus) (Q9R1A7 whole entry, looked up): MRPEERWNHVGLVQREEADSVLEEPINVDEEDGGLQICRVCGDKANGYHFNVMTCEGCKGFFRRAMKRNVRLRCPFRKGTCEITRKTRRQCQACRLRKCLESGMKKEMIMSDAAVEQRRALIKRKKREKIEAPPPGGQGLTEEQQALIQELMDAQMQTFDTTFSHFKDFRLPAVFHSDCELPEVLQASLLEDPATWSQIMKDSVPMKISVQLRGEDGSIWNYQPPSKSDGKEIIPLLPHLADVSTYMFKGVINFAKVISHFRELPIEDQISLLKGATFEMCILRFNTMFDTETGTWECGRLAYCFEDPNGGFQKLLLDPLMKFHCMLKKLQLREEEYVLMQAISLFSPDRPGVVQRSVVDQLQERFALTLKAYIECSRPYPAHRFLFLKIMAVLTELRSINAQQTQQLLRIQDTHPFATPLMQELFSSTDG

Structure (SMILES)	activity, negative = cell killing [1, 5]	activity, negative = cell killing [1, 6]	activity, negative = cell killing [1, 7] [%]	activity, negative = cell killing [1, 8]	Potency [2]	max response [3]	outcome [4]	Potency ([1]; tumour line A)
Nc1c(CC(=O)O)cccc1C(=O)c1ccccc1	-6.42% and -16.2%	1.99% and -19.1%	-11.4	-6.15% and -12.2%	inactive			
C=Cc1ccccc1	-11.1%	3.17%	-1.65	3.42%	inactive	2.91% and 3.44%	inactive	
CCOc1ccc(N=C(C)Nc2ccc(OCC)cc2)cc1	-12.2%			-2.07%	inactive			11.2 µM (active)
COc1ccc(C(=O)Nc2ccccc2CCC2CCCCN2C)cc1 (centres undefined)	-11.1%	-17.7%		-23.4%	inactive			10 µM (active)
CCCCOC(=O)C(=O)Nc1cccc(-c2nn[nH]n2)c1	-12.5%	2.48%		-2.11%	inactive			
CCC(=O)OCC(=O)[C@@]1(OC(=O)CC)[C@@H](C)C[C@H]2[C@@H]3CCC4=CC(=O)C=C[C@]4(C)[C@@]3(Cl)[C@@H](O)C[C@@]21C	-9.44%			-19%	inactive			10 µM (active)
CCC(c1ccccc1)c1noc(CCN(CC)CC)n1 (centres undefined)	-14.3%	-10.2%		-2.54%	inactive			
CC[C@H](C)CCCCC(=O)N[C@@H](CCN)C(=O)N[C@H](C(=O)N[C@@H](CCN)C(=O)N[C@H]1CCNC(=O)[C@H]([C@@H](C)O)NC(=O)[C@H](CCN)NC(=O)[C@H](CCN)NC(=O)[C@H](CC(C)C)NC(=O)[C@@H](CC(C)C)NC(=O)[C@H](CCN)NC1=O)[C@@H](C)O (X2-[Dab]T[Dab][Dab][Dab][dL]L[Dab][Dab]T; lactam 4-C)	6.46%	12.6%		-10.4%	inactive			
COc1cc(C[C@@H]2NCCc3cc(O)c(O)cc32)cc(OC)c1OC	13.6%	-12.2%		-8.42%	inactive			
Cc1cccc(C)c1N(CCCc1cccnc1)C(=O)C(C)N (centres undefined)	-3.85%	-15.3%			inactive			11.2 µM (active)
O=C(Nc1ccc(/C=C/c2ccc(NC(=O)c3cc(S(=O)(=O)O)c4cccnc4c3O)cc2S(=O)(=O)O)c(S(=O)(=O)O)c1)c1cc(S(=O)(=O)O)c2cccnc2c1O	-15.1%	6.57%		-10.9%	inactive			
c1cnc2cc3c(cc2n1)[C@@H]1CNC[C@H]3C1	5.48%	-17.8%		-0.703%	inactive			
CCCCc1cc2c(=O)c(C(=O)OC)c[nH]c2cc1OCc1ccccc1	-16.1%	-19.6%		-7.65%	inactive			
CN1CC(O)c2cc(N=NC(N)=O)c(O)cc21 (centres undefined)	-10.8%		-26.7	26.2%	inactive			
NCCC[C@H](N)C(=O)O	-11.7%	-10.6%		-18.4%	inactive			
CCOC(=O)Cc1cccc(-c2cc(CCCCCCc3ccc(O[C@H]4O[C@H](COC(C)=O)[C@@H](OC(C)=O)[C@H](OC(C)=O)[C@@H]4OC(C)=O)c(-c4cccc(CC(=O)OCC)c4)c3)ccc2O[C@H]2O[C@H](COC(C)=O)[C@@H](OC(C)=O)[C@H](OC(C)=O)[C@@H]2OC(C)=O)c1	-6.7%	-4.61%		18%	inactive			
